{
  "source": "the supplement of paper PMC8728848",
  "experiment_in_all_cases": "glycan array binding signal (z-score within array); higher = stronger binding",
  "details_in_all_cases": "glycan notation: IUPAC condensed, linker removed",
  "key": {"[1]": {"target": "Fuc(a1-2)Gal(b1-3)GalNAc(a1-3)[Fuc(a1-2)]Gal(b1-4)Glc", "outline": "(§1)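 Negative Z-scores can be read as non-binding. The Z-score is calculated within each array and then averaged across arrays of one protein sequence at different concentrations or buffers and across linkers. Arrays, 3228 in all, were curated from the Consortium for Functional Glycomics database and kept only where the protein sequence was available.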"}, "[2]": {"target": "Fuc(a1-2)Gal(b1-3)GalNAc(b1-4)[Neu5Ac(a2-3)]Gal(b1-4)Glc", "outline": "as §1"}, "Fuc(a1-2)Gal(b1-3)GlcNAc": {"target": "Fuc(a1-2)Gal(b1-3)GlcNAc", "outline": "as §1"}, "[3]": {"target": "Fuc(a1-2)Gal(b1-3)GlcNAc(b1-3)GalNAc", "outline": "as §1"}, "[4]": {"target": "Fuc(a1-2)Gal(b1-4)GlcNAc(b1-2)[Fuc(a1-2)Gal(b1-4)GlcNAc(b1-4)]Man(a1-3)[Fuc(a1-2)Gal(b1-4)GlcNAc(b1-2)Man(a1-6)]Man(b1-4)GlcNAc(b1-4)GlcNAc", "outline": "as §1"}, "[5]": {"target": "Fuc(a1-2)Gal(b1-4)GlcNAc6S", "outline": "as §1"}, "[6]": {"target": "Fuc(a1-2)Gal(b1-4)[Fuc(a1-3)]GlcNAc(b1-2)[Fuc(a1-2)Gal(b1-4)[Fuc(a1-3)]GlcNAc(b1-4)]Man(a1-3)[Fuc(a1-2)Gal(b1-4)[Fuc(a1-3)]GlcNAc(b1-2)Man(a1-6)]Man(b1-4)GlcNAc(b1-4)GlcNAc", "outline": "as §1"}, "[7]": {"target": "Fuc(a1-2)[Gal(a1-3)]Gal(b1-4)GlcNAc(b1-2)Man(a1-3)[Fuc(a1-2)[Gal(a1-3)]Gal(b1-4)GlcNAc(b1-2)Man(a1-6)]Man(b1-4)GlcNAc(b1-4)GlcNAc", "outline": "as §1"}, "[8]": {"target": "Fuc(a1-2)[GalNAc(a1-3)]Gal(b1-3)GalNAc(a1-3)[Fuc(a1-2)]Gal(b1-4)GlcNAc", "outline": "as §1"}, "[9]": {"target": "Fuc(a1-2)[GalNAc(b1-3)]Gal", "outline": "as §1"}, "[10]": {"target": "Fuc(a1-3)[Gal(b1-4)]GlcNAc(b1-3)GalNAc", "outline": "as §1"}, "[11]": {"target": "Fuc(a1-3)[Gal(b1-4)]GlcNAc(b1-4)Gal(b1-4)[Fuc(a1-3)]GlcNAc(b1-4)Gal(b1-4)[Fuc(a1-3)]GlcNAc", "outline": "as §1"}, "[12]": {"target": "Fuc(a1-3)[Gal(b1-4)]GlcNAc(b1-6)[Gal(b1-3)GlcNAc(b1-3)]Gal(b1-4)Glc", "outline": "as §1"}, "Fuc(b1-3)GlcNAc": {"target": "Fuc(b1-3)GlcNAc", "outline": "as §1"}, "[13]": {"target": "Gal(a1-3)Fuc(a1-2)Gal(b1-4)GlcNAc(b1-3)[Gal(a1-3)Fuc(a1-2)Gal(b1-4)GlcNAc(b1-6)]GalNAc", "outline": "as §1"}, "Gal(b1-3)Gal": {"target": "Gal(b1-3)Gal", "outline": "as §1"}, "[14]": {"target": "Gal(b1-3)[Fuc(a1-4)]GlcNAc(b1-3)Gal(b1-4)GlcNAc", "outline": "as §1"}, "[15]": {"target": "Gal(b1-4)GalNAc(a1-3)[Fuc(a1-2)]Gal(b1-4)GlcNAc", "outline": "as §1"}, "[16]": {"target": "Gal(b1-4)GlcNAc(b1-2)Man(a1-3)[Man(a1-6)]Man(b1-4)GlcNAc(b1-4)GlcNAc", "outline": "as §1"}, "[17]": {"target": "Gal(b1-4)GlcNAc(b1-3)Gal(b1-4)GlcNAc(b1-3)Gal(b1-4)GlcNAc", "outline": "as §1"}, "[18]": {"target": "Gal(b1-4)GlcNAc(b1-3)Gal(b1-4)[Fuc(a1-3)GlcNAc(b1-6)]Gal(b1-4)Glc", "outline": "as §1"}, "[19]": {"target": "Gal(b1-4)GlcNAc(b1-6)GalNAc", "outline": "as §1"}, "Gal4S6S(b1-4)GlcNAc": {"target": "Gal4S6S(b1-4)GlcNAc", "outline": "as §1"}, "GalNAc(b1-3)Gal": {"target": "GalNAc(b1-3)Gal", "outline": "as §1"}, "[20]": {"target": "GlcNAc(b1-3)Gal(b1-4)GlcNAc", "outline": "as §1"}, "GlcNAc(b1-3)Man": {"target": "GlcNAc(b1-3)Man", "outline": "as §1"}, "Kdn(a2-3)Gal(b1-3)GlcNAc": {"target": "Kdn(a2-3)Gal(b1-3)GlcNAc", "outline": "as §1"}, "[21]": {"target": "Man(a1-2)Man(a1-2)Man(a1-6)[Man(a1-3)]Man", "outline": "as §1"}, "[22]": {"target": "Man(a1-2)Man(a1-3)[Man(a1-2)Man(a1-6)]Man(a1-6)[Man(a1-2)Man(a1-2)Man(a1-3)]Man", "outline": "as §1"}, "[23]": {"target": "Man(a1-2)Man(a1-6)[Man(a1-3)]Man(a1-6)[Man(a1-2)Man(a1-2)Man(a1-3)]Man", "outline": "as §1"}, "[24]": {"target": "Man(a1-2)Man(a1-6)[Man(a1-3)]Man(a1-6)[Man(a1-2)Man(a1-2)Man(a1-3)]Man(b1-4)GlcNAc(b1-4)GlcNAc", "outline": "as §1"}, "Man(a1-3)[Man(a1-6)]Man": {"target": "Man(a1-3)[Man(a1-6)]Man", "outline": "as §1"}, "[25]": {"target": "Man(a1-3)[Man(a1-6)]Man(a1-6)[Man(a1-2)Man(a1-3)]Man(b1-4)GlcNAc(b1-4)GlcNAc", "outline": "as §1"}, "[26]": {"target": "Man(a1-3)[Man(a1-6)]Man(a1-6)[Man(a1-3)]Man", "outline": "as §1"}, "[27]": {"target": "Man(a1-3)[Man(a1-6)]Man(a1-6)[Man(a1-3)]Man(b1-4)GlcNAc(b1-4)GlcNAc", "outline": "as §1"}, "[28]": {"target": "Neu5Ac(a2-3)Gal(b1-3)GalNAc(b1-4)[Neu5Ac(a2-8)Neu5Ac(a2-3)]Gal(b1-4)Glc", "outline": "as §1"}, "Neu5Ac(a2-3)Gal(b1-4)Glc": {"target": "Neu5Ac(a2-3)Gal(b1-4)Glc", "outline": "as §1"}, "[29]": {"target": "Neu5Ac(a2-3)Gal(b1-4)[Fuc(a1-3)]GlcNAc6S", "outline": "as §1"}, "[30]": {"target": "Neu5Ac(b2-6)Gal(b1-4)GlcNAc", "outline": "as §1"}, "[31]": {"target": "Neu5Gc(a2-3)Gal(b1-4)[Fuc(a1-3)]GlcNAc", "outline": "as §1"}},
  "note": "Shown is part of a subset that was picked to be rich in the strongest signals.",
  "data": [
    {"binder": "BC2L-D C-terminal domain (Burkholderia cenocepacia), Q39MQ9_BURS3 (protein) LVIVDAVTLLSAYPEASRDPAAPTVIDGRHLYVVSPGDAAQLGHNDSRLFTGLSPGDQLHLRETALALRAEVSVLFIRFALKDAGIVAPIELEVRDAATAVPDADDLLHPSCRPLKDHYWRSDVLAAGATTCTADFAVCDRDGTVSGYFRWETSIEIAGSQPDTKQPGFKPSSDRNGNFSLPPNTAFKAIFYANAADRQDLKLFIDDAPEPAATFVGNSEDGVRLFTLNSKGGKIRIEASANGRQSATDARLAPLSAGDTVWLGWLGAEDGADADYNDGIVILQWPIT", "values": [
      {"measurement": "glycan array binding signal (z-score)", "setting": "[1]", "result": -0.158},
      {"measurement": "glycan array binding signal (z-score)", "setting": "[2]", "result": 0.376},
      {"measurement": "glycan array binding signal (z-score)", "setting": "Fuc(a1-2)Gal(b1-3)GlcNAc", "result": 0.536},
      {"measurement": "glycan array binding signal (z-score)", "setting": "[3]", "result": -0.16},
      {"measurement": "glycan array binding signal (z-score)", "setting": "[4]", "result": -0.137},
      {"measurement": "glycan array binding signal (z-score)", "setting": "[5]", "result": 0.114},
      {"measurement": "glycan array binding signal (z-score)", "setting": "[6]", "result": -0.147},
      {"measurement": "glycan array binding signal (z-score)", "setting": "[7]", "result": -0.167},
      {"measurement": "glycan array binding signal (z-score)", "setting": "[8]", "result": -0.169},
      {"measurement": "glycan array binding signal (z-score)", "setting": "[9]", "result": -0.242},
      {"measurement": "glycan array binding signal (z-score)", "setting": "[10]", "result": -0.164},
      {"measurement": "glycan array binding signal (z-score)", "setting": "[11]", "result": 0.024},
      {"measurement": "glycan array binding signal (z-score)", "setting": "[12]", "result": -0.165},
      {"measurement": "glycan array binding signal (z-score)", "setting": "Fuc(b1-3)GlcNAc", "result": -0.241},
      {"measurement": "glycan array binding signal (z-score)", "setting": "[13]", "result": -0.159},
      {"measurement": "glycan array binding signal (z-score)", "setting": "Gal(b1-3)Gal", "result": -0.242},
      {"measurement": "glycan array binding signal (z-score)", "setting": "[14]", "result": -0.137},
      {"measurement": "glycan array binding signal (z-score)", "setting": "[15]", "result": -0.242},
      {"measurement": "glycan array binding signal (z-score)", "setting": "[16]", "result": 0.676},
      {"measurement": "glycan array binding signal (z-score)", "setting": "[17]", "result": -0.242},
      {"measurement": "glycan array binding signal (z-score)", "setting": "[18]", "result": -0.165},
      {"measurement": "glycan array binding signal (z-score)", "setting": "[19]", "result": -0.2},
      {"measurement": "glycan array binding signal (z-score)", "setting": "Gal4S6S(b1-4)GlcNAc", "result": -0.243},
      {"measurement": "glycan array binding signal (z-score)", "setting": "GalNAc(b1-3)Gal", "result": -0.243},
      {"measurement": "glycan array binding signal (z-score)", "setting": "[20]", "result": -0.241},
      {"measurement": "glycan array binding signal (z-score)", "setting": "GlcNAc(b1-3)Man", "result": -0.243},
      {"measurement": "glycan array binding signal (z-score)", "setting": "Kdn(a2-3)Gal(b1-3)GlcNAc", "result": -0.242},
      {"measurement": "glycan array binding signal (z-score)", "setting": "[21]", "result": 5.14},
      {"measurement": "glycan array binding signal (z-score)", "setting": "[22]", "result": 4.23},
      {"measurement": "glycan array binding signal (z-score)", "setting": "[23]", "result": 5.62},
      {"measurement": "glycan array binding signal (z-score)", "setting": "[24]", "result": 6.24},
      {"measurement": "glycan array binding signal (z-score)", "setting": "Man(a1-3)[Man(a1-6)]Man", "result": 4.31},
      {"measurement": "glycan array binding signal (z-score)", "setting": "[25]", "result": 6.86},
      {"measurement": "glycan array binding signal (z-score)", "setting": "[26]", "result": 5.02},
      {"measurement": "glycan array binding signal (z-score)", "setting": "[27]", "result": 3.67},
      {"measurement": "glycan array binding signal (z-score)", "setting": "[28]", "result": -0.154},
      {"measurement": "glycan array binding signal (z-score)", "setting": "Neu5Ac(a2-3)Gal(b1-4)Glc", "result": -0.248},
      {"measurement": "glycan array binding signal (z-score)", "setting": "[29]", "result": -0.244},
      {"measurement": "glycan array binding signal (z-score)", "setting": "[30]", "result": -0.248},
      {"measurement": "glycan array binding signal (z-score)", "setting": "[31]", "result": -0.236}
    ]}
  ]
}
